Data taken from PubChem BioAssay (NCI).
This is part of a sample that, as a whole, favours compounds with a hit. Of some 83,000 tested, about 20% had one in any assay.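 Single-dose data. Exposure time 48 hours. Values below 10 considered active.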 A number with no mark means an inactive call. Active and inactive are the calls of the source.

Experiments:
Experiment in all cases: NCI-60 one-dose screen, 48 h (100 = growth as untreated, 0 = no growth, -100 = all killed)
Conditions in all cases: 10 µM unless noted
[1] = test system: NCI-H23 lung
[2] = test system: NCI-H226 lung
[3] = test system: NCI-H322M lung
[4] = test system: HOP-62 NSCLC
[5] = test system: NCI-H460 lung
[6] = test system: HOP-92 NSCLC
[7] = test system: NCI-H522 lung
[8] = test system: A549/ATCC NSCLC
[9] = test system: 786-0 renal
[10] = test system: COLO 205 colon
[11] = test system: DU-145 prostate
[12] = test system: K-562 leukemia
[13] = test system: MALME-3M melanoma
[14] = test system: MDA-MB-231 breast
[15] = test system: RXF 393 renal
[16] = test system: SF-268 CNS
[17] = test system: SF-295 CNS
[18] = test system: SF-539 CNS
[19] = test system: UACC-257 melanoma
[20] = test system: M14 melanoma

Row | Structure (SMILES) | growth [1] | growth [2] [%] | growth [3] [%] | growth [4] | growth [5] | growth [6] | growth [7] | growth [8] [%] | growth [9] | growth [10] | growth [11] | growth [12] | growth [13] | growth [14] | growth [15] | growth [16] | growth [17] [%] | growth [18] | growth [19] | growth [20]
1 | Cn1cc(-c2csc(-c3cn(CCCCN4CCCCC4)c4ccc(F)cc34)n2)c2cccnc21 | 79.8% | 74.6 | 81.5 | 88.8% | 89.3% | 51.7% | 86.2% | 92.6 | -62% (active) | 96.7% | -81% (active) | -76.1% (active) | -68.4% (active) | 71.4% | 26.8% | 72% | 99.7 | 75.3% | -42.6% (active) | -78.7% (active)
2 | CCCCCCCCCCCCCCCCCCOc1ccccc1COP(=O)(O)OOCC[N+](C)(C)C | 1.55% (active) | 42 | 87.6 | 3.04% (active) | 37.1% | -27.7% (active) | 21% | 35.1 | 9.57% (active) | -30.3% (active) | 9.26% (active) | 1.4% (active) | -12.3% (active) | -40.7% (active) | -64.7% (active) | 10.6% | 27.2 | 7.74% (active) | 11.5% | -29.1% (active)
3 | O=C1C2C(C(=O)[N]1[Hg][c]1ccccc1)C1(Cl)C(Cl)=C(Cl)C2(Cl)C1(Cl)Cl (stereo not given) | -8.01% (active) | 82.9 | 45.1 | 47.2% | -20.9% (active) | -84.5% (active) | -87.4% (active) | 78.7 | 26% | -96.5% (active) | -86.6% (active) | 4.39% (active) | -78.4% (active) | -2.38% (active) | -98.6% (active) | -66.4% (active) | 67.8 | 10.3% | -67.8% (active) | -82.3% (active)
4 | O=C1C2CC=CCC2C(=O)N1SC(Cl)(Cl)Cl (stereo not given) | 96.7% | 106 | 125 | 95.9% | 103% | 64.7% | -57.1% (active) | 108 | 97.7% | 87.5% | 109% | 45.1% | 81.8% | 103% | 63.6% | 104% | 134 | 91.3% | 105% | 92.1%
5 | CC1(C)C(C(=O)c2cn(CCCCF)c3ccccc23)C1(C)C | 85.4% | 82.1 | 112 | 92.9% | 103% | 98% | 56.9% | 78.5 | 99.3% | 99.5% | 105% | 71.3% | 92.9% | 94% | 84.5% | 98.8% | 91.5 | 93.2% | 81.1% | 95%
6 | CCC(=O)Nc1ccc(Cl)c(Cl)c1 | 96.5% | 102 | 93.5 | 93.7% | 111% | 76.8% | 84.7% | 92.5 | 91.1% | 107% | 115% | 97.6% | 102% | 92.2% | 101% | 105% | 98.3 | 92.4% | 102% | 103%
7 | C[S+]1C=Cc2ccccc2C1c1ccc(Cl)cc1 (stereo not given) | 83.7% | 85.1 | 99.5 | 126% | 99.6% | -54.5% (active) | 18.9% | 78.9 | 111% | 114% | 99.8% | 78.8% | 103% | 103% | 74.8% | 47.1% | 68 | 104% | 92.5% | 83.6%
8 | CC(C)=CCc1c(O)c(C(=O)CC(C)C)c(O)c2c(-c3ccccc3)cc(=O)oc12 | 26.8% | 47.4 | 63.2 | 84.2% | 27.9% | -13.2% (active) | 31.5% | 54.6 | 66.2% | 83.1% | 61.9% | 28% | 56.9% | 5.93% (active) | 74.1% | 52.1% | 43.4 | 68.9% | 58.1% | 61%
